Assay outcomes (PubChem)
Rab9 promoter act: Rab9 promoter activation | 320,000 compounds, 2.8% hits | Potency, µM (titrated, usually from 9.22 µM), for the others: at the top dose activation, negative = inhibition, usual class: activators | Huh7 Rab9 promoter-luciferase reporter, luminescence, 24 h; note: % of control where 0% means no effect; nearly all actives have a fitted effect of over 60% in size
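Cells were plated at 1500 per well in reduced-serum medium with 10% FBS and left 2 h. Compound in DMSO was then added for 24 h at 37 °C. Reporter signal was read by luminescence after 10 min with luciferase detection reagent.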
SMN2 splice up: SMN2 splice variant enhancement; AID 1458; Potency, µM (top dose mostly 46.1 µM), for the others: at the highest dose activity change, positive = activation, most hits filed as activators; HEK293 SMN2-luciferase splicing reporter, luminescence, 30-36 h; 210,000 compounds, 2.8% hits; note: % of control where 0% means no effect; nearly all actives have a fitted effect of over 55% in size
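HEK293 cells carry an SMN2 minigene-luciferase reporter in which exon 7 inclusion puts luciferase in frame. Cells were seeded at 2000 cells/well, attached for 10-12 hours, then exposed to compounds for 30-36 hours at 37C before ONE-Glo luminescence.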
FLuc modulator: firefly luciferase modulation, counter-screen for miR-21 project. P08659. purified FLuc, Km substrates, luminescence inhibition. Potency, µM (series often up to 57.5 µM), for inactives: at the top dose activity change, negative = inhibition, usual class: inhibitors. 360,000 compounds, 6.9% hits;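 note: plate controls were vehicle for no effect and reference inhibitor for full effect; nearly all actives have a fitted effect of over 55% in size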
Target sequence (P08659 whole entry, looked up): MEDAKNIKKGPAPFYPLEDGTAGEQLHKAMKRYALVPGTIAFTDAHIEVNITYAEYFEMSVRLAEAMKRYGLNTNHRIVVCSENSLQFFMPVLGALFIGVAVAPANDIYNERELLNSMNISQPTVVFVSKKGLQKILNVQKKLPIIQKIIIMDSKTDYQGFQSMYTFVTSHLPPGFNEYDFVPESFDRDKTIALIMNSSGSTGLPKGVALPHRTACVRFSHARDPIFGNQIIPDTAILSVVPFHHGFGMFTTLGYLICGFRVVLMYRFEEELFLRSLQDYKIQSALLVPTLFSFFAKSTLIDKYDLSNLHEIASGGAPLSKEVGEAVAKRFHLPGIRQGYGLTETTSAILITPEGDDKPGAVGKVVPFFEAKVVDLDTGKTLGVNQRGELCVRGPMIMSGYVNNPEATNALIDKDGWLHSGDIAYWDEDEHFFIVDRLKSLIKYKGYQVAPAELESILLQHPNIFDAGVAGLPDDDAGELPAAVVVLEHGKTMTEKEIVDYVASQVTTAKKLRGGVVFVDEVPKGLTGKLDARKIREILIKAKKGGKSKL
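Biochemical qHTS of compounds, final roughly 60 µM downward over six points, against 10 nM purified firefly luciferase using Km concentrations of substrates (10 uM D-luciferin, 10 uM ATP) in Tris acetate pH 7.5 buffer; luminescence output.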
ELG1 DNA repair: blocks ELG1-dependent DNA repair in HEK293T cells; HEK293T ELG1-luciferase reporter, luminescence, 16 h; DNA damage induced by 5-fluorouridine; Potency, µM (series often up to 46.1 µM), without a hit: top-dose activity change, negative = inhibition, usual class: inhibitors; 330,000 compounds, 2.3% hits; AID 504467; note: % is set by controls: 0 for no effect and ±100 for the full control effect; nearly all actives have a fitted effect of over 55% in size
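In this reporter screen, reduction of luminescence relative to DMSO vehicle indicated activity. Compounds and 5-fluorouridine were added together to 2,000 cells per well, incubated for 16 hr at 37 °C, then developed with ONE-Glo.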
ELG1 genotoxic: genotoxicity induction in ELG1-luciferase HEK293T cells | 330,000 compounds, 1.3% hits | AID 504466 | Potency, µM (titrated, usually from 46 µM), for the others: at the highest dose activity change, positive = activation, usual class: activators | HEK293T ELG1-luciferase reporter, luminescence, 16 h; note: % of control where 0% means no effect; nearly all actives have a fitted effect of over 60% in size
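Cells (2,000/well) expressing the ELG1-luciferase fusion are dosed by pin tool and kept 16 hr at 37 °C, 5% CO2. Signal comes from ONE-Glo luciferase reagent after 30 min at room temperature.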
NPC1 promoter act: NPC1 promoter activation; Huh7 NPC1 promoter luciferase reporter, 24 h; Potency, µM (doses to about 9.22 µM), inactives show at the highest dose activation, actives largely listed as activators; 320,000 compounds, 2.4% hits; AID 485313; note: % of control where 0% means no effect; nearly all actives have a fitted effect of over 60% in size
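Huh7 cells stably carrying NPC1 promoter–luciferase, plated in Opti-MEM with 10% FBS for 2 h, were exposed to compound in DMSO for 24 h at 37 °C; luciferase reagent was added for 10 min and luminescence read.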
An asterisk follows results filed as active; u = inconclusive; x = not tested or not shown; [ ] = remark or other dose. The list is not random: actives were taken first. Their share in the collection is about 9.2%. Calls come from the whole dose curve; as a rule, active = well fitted curve in the direction sought with a large enough effect; inconclusive = small, poorly fitted or top-dose-only effect, or another doubt; inactive = no such curve, though single readings can be large; an effect the other way counts as inactive or inconclusive. Potency is the fitted concentration of half-maximal effect.

SMILES	Rab9 promoter act	SMN2 splice up	FLuc modulator	ELG1 DNA repair	ELG1 genotoxic	NPC1 promoter act
NC(=O)c1ccccc1NC(=O)CN1CCN(Cc2ccccc2)CC1	0.6%	x	-1.8%	-1.8%	-1.2%	-0.6%
CCc1ccc(OCCCC(=O)NCc2ccccc2)cc1	0.1%	8.7%	-16.4%	-5.2%	2.2%	-2.2%
Cc1cc(C(=O)COC(=O)c2ccc(NC(=O)CC#N)cc2)c(C)n1C1CC1	3.98µM*	x	13.5µM*	u	18.3%	u
CC(C)C[C@@H](CC(=O)N[C@@H](CCC(=O)O)CC(=O)O)NC(=O)[C@@H]1CNCC[C@H]1NC(=O)C[C@@H](NC(=O)C[C@H](Cc1ccccc1)NC(=O)[C@@H]1CNCC[C@H]1N)C(C)C	x	-1.4%	x	x	x	x
COc1cc(O)c2c(=O)c3c(OC)c(O)ccc3oc2c1	8.4%	x	19µM*	u	u	2.0%
Cc1cc(Nc2ncc(Cl)cc2Cl)n(-c2ccccc2)n1	-6.2%	-21.0%	-5.2%	23.7%	7.2%	-1.7%
CC1CN(C(=O)c2cc3cc(F)ccc3[nH]2)CC(C)O1 (stereo not given)	-0.9%	x	u	3.8%	1.0%	-2.1%
Cn1cc(/C=N/NC(=O)c2cccc([N+](=O)[O-])c2)c2ccccc21	-10.1%	2.1%	-2.1%	u	u	7.0%
CC(=O)Nc1ccc(NC(=O)c2ccco2)cc1	u	17.8µM*	u	u	u	21.8%
C=CCn1c(C)cc(C(=O)CN2NS(=O)(=O)c3ccccc3C2=O)c1C	u	-15.2%	1.69µM*	u	20.6µM*	18.1%
CSc1ccc(NC(=O)Nc2ccccc2C(N)=O)cc1	u	x	1.07µM*	u	u	u
Cc1cccc(NC(=O)c2ccccc2NC(=O)C2CCCCC2)c1C	-2.5%	-1.2%	16.9µM*	7.4%	u	1.8%
O=C(O)c1ccc(N=Nc2c(O)[nH]c3ccccc23)cc1	u	x	0.426µM*	u	u	0.1µM*
CCOC(=O)c1cc(-c2ccc(F)cc2)n(CCC(=O)Nc2nc3ccc(OC)cc3s2)c1C	x	x	-2.3%	x	x	x
Cc1sc2ncnc(NCC(O)c3ccc([N+](=O)[O-])cc3)c2c1C (stereo not given)	-35.7%	x	0.8%	u	-19.7%	-32.3%
O=C(O)c1ccc2ncsc2c1	3.55µM*	x	u	u	14.2%	u
O=C1N[C@H](Cc2ccccc2)COC(=O)[C@@H](Cc2ccc(F)cc2)CC/C=C/C[C@H]1CC(=O)N(CCO)Cc1ccccc1	x	x	x	20.6µM*	-11.4%	x
O=C(CSc1nnc(-c2ccccn2)o1)Nc1ccccc1Cl	0.562µM*	x	0.1%	u	u	u
CCOC(=O)N1CCN(C(=O)CCSc2ccccc2)CC1	2.82µM*	u	16.9µM*	u	9.2µM*	u
CSc1nnc(N2C(=O)C(O)=C(C(=O)c3ccco3)C2c2ccccc2)s1 (stereo not given)	3.9%	x	-2.9%	-0.1%	-5.9%	-2.3%
CCN(CC)c1ccc2cc(-c3nnc(-c4ccncc4)o3)c(=O)oc2c1	u	11.2µM*	u	u	u	u
Cc1ccc2c(COC(=O)C3CC(=O)N(c4ccc5c(c4)OCCO5)C3)cc(=O)oc2c1 (stereo not given)	x	x	x	u	-0.2%	x
Cc1cccc(-n2cc(-c3ccccc3)c3c(N4CCOCC4)ncnc32)c1	3.7%	-13.6%	-0.4%	18.3µM*	-10.9%	-1.6%
Cc1cc(NCCCn2ccnc2)n2nc(-c3ccc(Cl)cc3)cc2n1	21.1%	2.9%	u	u	13.3%	u
COc1ccc2cc(C(=O)/C=C/c3cc(OC)c(OC)c(OC)c3)ccc2c1	-4.2%	x	21.3µM*	-16.3%	-5.4%	0.5%
SMILES	Rab9 promoter act	SMN2 splice up	FLuc modulator	ELG1 DNA repair	ELG1 genotoxic	NPC1 promoter act
COc1ccccc1NC(CC(=O)c1ccccc1)C(=O)OCC(=O)c1ccc(C)cc1 (stereo not given)	25.6%	8.91µM*	3.38µM*	u	2.31µM*	9.7%
COc1cc2ccccc2cc1C(=O)N1CCN(c2ccccc2O)CC1	-3.7%	x	0.8%	-15.1%	1.1%	0.1%
CCOC(=O)c1ccccc1NC(=O)c1cn(-c2ccc(OC)cc2)c(=O)c2ccccc12	-4.8%	-35.4%	2.8%	6.51µM*	-9.2%	-0.8%
O=C(CCS(=O)(=O)c1ccccc1)Nc1nc2cc3c(cc2s1)OCCO3	18.8%	x	7.57µM*	u	u	18.0%
COc1cccc(C(=O)N(C)Cc2c(C)nn(C3CCS(=O)(=O)C3)c2C)c1 (stereo not given)	x	x	x	0.8%	-0.4%	x
Cc1ccnc(NC(=O)COc2ccccc2[N+](=O)[O-])c1	u	5.01µM*	1.69µM*	u	u	2.24µM*
O=C(N/N=C/c1cn(-c2ccccc2)nc1-c1cc2ccccc2o1)c1c[nH]c2ccccc12	1.41µM*	3.98µM*	1.9µM*	u	u	1.78µM*
O=C(CN1C(=O)C(=O)N(C2CCCC2)C1=O)Nc1ccc(F)cc1F	-6.0%	x	3.2%	13.2%	2.2%	-3.4%
CC(C)c1ccc2nc(N)sc2c1	2µM*	12.6µM*	6.75µM*	u	-8.4%	1.58µM*
N/C(=N\OC(=O)Cc1cccs1)c1cccc([N+](=O)[O-])c1	-2.5%	-2.9%	u	u	5.2%	-2.8%
O=C(NCCc1csc(-c2cccnc2)n1)c1cccc(C(F)(F)F)c1	x	x	-8.6%	x	x	x
CN1CC(=O)N(CC(=O)Nc2ccc(N3CCOCC3)cc2)C1=O	4.0%	x	x	8.3%	-0.9%	-1.0%
CN1CCN(CC(=O)Nc2nc3c(s2)CCCC3)CC1	9.9%	x	-4.6%	u	-0.2%	7.9%
CN(C)CCCNc1cc(-c2ccccc2)nc2cc(-c3cccc(F)c3)nn12	0.8%	x	0.4%	u	22.8%	0.9%
CCOC(=O)C1CCN(Cc2nnnn2CCc2ccccc2)CC1	1.58µM*	x	u	u	u	3.98µM*
Cc1ccccc1C(=O)N1CCCC(N2CCN(Cc3ccc4c(c3)OCO4)CC2)C1 (stereo not given)	4.4%	x	0.1%	u	-4.0%	-0.4%
Cc1ccc(C(=O)COC(=O)COc2ccccc2O)cc1C	x	x	x	u	1.1%	x
N#Cc1ccccc1OCC(=O)OCC(=O)Nc1ccc2c(c1)OCO2	11.1%	x	-1.3%	7.5%	4.2%	-1.0%
O=C(Cn1nc(C(=O)O)c2ccccc2c1=O)c1c[nH]c2ccccc12	-0.6%	x	15.1µM*	2.6%	1.7%	-7.2%
O=c1oc2ccccc2c(N2CCN(c3ccccc3F)CC2)c1CN1CCCC1	x	6.9%	-0.8%	x	x	x
